Measurements: PubChem BioAssay (EPA / NIEHS)
Active and inactive are the calls of the source. Rule for the calls: active = hit-call score of the fitted dose curve at least 0.9, where 1 is the maximum; inconclusive = response in the unintended direction; inactive = score below 0.9.

Each compound was assayed against Estrogen receptor beta (Homo sapiens) (UniProt Q92731) (assay: OT_ER_ERbERb_1440: Odyssey Thera (OT) 24-hour HEK293T Protein-Complementation Assay for Estrogen Receptor-beta/-beta Homodimer (AID 2283380);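 note: scored as signal increase over DMSO baseline for both agonists and antagonists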).
Summary of the method: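 HEK293T cells stably expressing ER beta LBD (aa 310-547) homodimer fragment-complementation reporter, dosed 24 h. Cells formaldehyde-fixed, Draq5-stained; gain in nuclear (agonist) or nuclear plus cytoplasmic (antagonist) fluorescence versus DMSO read by laser scanning cytometry.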

Chain of Estrogen receptor beta (Homo sapiens) (Q92731 whole entry, looked up, the tested form may be a part): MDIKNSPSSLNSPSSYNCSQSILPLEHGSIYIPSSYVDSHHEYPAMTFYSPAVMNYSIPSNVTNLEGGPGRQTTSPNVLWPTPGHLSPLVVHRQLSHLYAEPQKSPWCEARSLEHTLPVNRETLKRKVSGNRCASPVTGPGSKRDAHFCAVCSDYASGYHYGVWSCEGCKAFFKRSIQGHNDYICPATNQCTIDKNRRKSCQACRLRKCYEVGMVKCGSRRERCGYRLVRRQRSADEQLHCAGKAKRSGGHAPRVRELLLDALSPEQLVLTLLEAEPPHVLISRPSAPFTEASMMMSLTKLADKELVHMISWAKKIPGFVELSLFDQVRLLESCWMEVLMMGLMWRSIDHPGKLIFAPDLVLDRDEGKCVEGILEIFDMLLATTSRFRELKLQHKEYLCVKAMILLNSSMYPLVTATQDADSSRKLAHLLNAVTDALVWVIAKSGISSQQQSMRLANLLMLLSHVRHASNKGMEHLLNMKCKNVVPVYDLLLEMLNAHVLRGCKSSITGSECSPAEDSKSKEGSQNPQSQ

| Structure (SMILES) | outcome | AC50 |
| --- | --- | --- |
| O=C(c1ccccc1)C(O)c1ccccc1 (stereo not given) | inactive | – |
| CCOc1ccccc1O | inactive | – |
| CCC1(C)NC(=O)NC1=O (stereo not given) | inactive | – |
| COC(=O)c1ccc(C)cc1C1=NC(C)(C(C)C)C(=O)N1 (stereo not given) (tested in a mixture with another compound) | inactive | – |
| CC(CN=Cc1ccccc1O)N=Cc1ccccc1O (stereo not given) | inactive | – |
| CCCCOC(=O)CCCCCCCC(=O)OCCCC | inactive | – |
| CCCCC(CC)COC(=O)c1ccc(O)cc1 (stereo not given) | – | 1.92 µM (active) |
| CC(=O)O[C@@H]1CC2CCC1(C)C2(C)C (stereo not given in full) | inactive | – |
| CCCCCCCCCC(=O)OC | inactive | – |
| CC1CC(O)CC(C)(C)C1 (stereo not given) | inactive | – |
| c1ccc(Oc2ccccc2)cc1 | inactive | – |
| Clc1ccc(C(c2ccccc2Cl)C(Cl)Cl)cc1 (stereo not given) | – | 5.53 µM (active) |
| COS(=O)(=O)O | inactive | – |
| CC(C)Nc1nc(N)nc(Cl)n1 | inactive | – |
| CCCCCC(C=O)=Cc1ccccc1 | inactive | – |
| CCCCCCCC(=O)OCC(O)CO (stereo not given) | inactive | – |
| CCCCCCCCN1CCCC1=O | inactive | – |
| C=C(C)[C@@H]1CC=C(C)C(=O)C1 | inactive | – |

| Structure (SMILES) | outcome | AC50 |
| --- | --- | --- |
| CCCCCCCCCCCCN1CCCCCC1=O | inactive | – |
| C[Si](C)(C)O[Si](C)(C)C | inactive | – |
| CC(C)c1ccccc1O | inactive | – |
| C=CC(=O)OCCCC | inactive | – |
| ON=C1CCCCC1 | inactive | – |
| CN1C(=O)c2ccccc2C1=O | inactive | – |
| C=Cc1ccc(C)cc1 | inactive | – |
| [O-]n1ccccc1=S.[O-]n1ccccc1=S.[Zn+2] | inactive | – |
| O=P(O)(O)O | inactive | – |
| O=C(CC(=O)c1ccccc1)c1ccccc1 | – | 85.9 µM (active) |
| CCCCCC(C)=O | inactive | – |
| C=C(C)C(=O)OCCOC1CC2CC1C1C=CCC21 (stereo not given) | inactive | – |
| Cc1cc(S(=O)(=O)O)ccc1N=Nc1c(O)ccc2ccccc12 | inactive | – |
| C#CC(C)(O)CC(C)C (stereo not given) | inactive | – |
| OC[C@H]1O[C@@H]2O[C@H]3[C@H](O)[C@@H](O)[C@@H](O[C@H]4[C@H](O)[C@@H](O)[C@@H](O[C@H]5[C@H](O)[C@@H](O)[C@@H](O[C@H]6[C@H](O)[C@@H](O)[C@@H](O[C@H]7[C@H](O)[C@@H](O)[C@@H](O[C@H]8[C@H](O)[C@@H](O)[C@@H](O[C@H]9[C@H](O)[C@@H](O)[C@@H](O[C@H]1[C@H](O)[C@H]2O)O[C@@H]9CO)O[C@@H]8CO)O[C@@H]7CO)O[C@@H]6CO)O[C@@H]5CO)O[C@@H]4CO)O[C@@H]3CO | inactive | – |
| OCC#CCO | inactive | – |
| Cc1cc(=O)oc2cc(N(C)C)ccc12 | inactive | – |
